Experimental data as given in PubChem BioAssay AID1159580 (chemical genetic matrix, 2015).
Several values for one entry are separate records, joined by “and”; a condition that tells them apart may be missing. Equal values may be shown once. Screen size: about 5,500 compounds; about 2,000 (36%) were called active. Roughly 18% stayed inconclusive and do not appear here. This is one part of the list. Unmarked numbers belong to inactive results. Cut-off read from the data, not from the text of the source: active = normalized growth mostly below about 0.91 (no sharp cut-off); inconclusive = no clear call, values can overlap the other calls; inactive = mostly above about 0.92.

Assay: chemical genetic growth profiling, strain panel (AID 1159580);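 note: tested at 20 µM; growth read once vehicle control cultures reached saturation at 30 °C; 1 = growth at the plate median or of vehicle wells; lower values mean less growth of the strain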
Conditions: S. cerevisiae deletion strains, growth OD

Q: With `COc1ccc(CC(=O)c2ccc(O)cc2O)cc1` as the compound, how does the normalized growth (locus YAL021C, strain ccr4, stronger effect = lower value) read?
A: Its normalized growth is 0.998.

Q: And the normalized growth (locus YAL026C, strain drs2, stronger effect = lower value)?
A: Its normalized growth is 0.954.

Q: And the normalized growth (locus YAL030W, strain snc1, stronger effect = lower value)?
A: The normalized growth was 0.985.

Q: What about the normalized growth (locus YBL061C, strain skt5, stronger effect = lower value) of the same compound?
A: The normalized growth was 0.986.

Q: And the normalized growth (locus YBR009C, strain hhf1, stronger effect = lower value)?
A: The normalized growth was 0.937.

Q: And the normalized growth (locus YBR021W, strain FUR4, stronger effect = lower value)?
A: Its normalized growth is 0.894.

Q: What about the normalized growth (locus YBR023C, strain chs3, stronger effect = lower value) of the same compound?
A: Its normalized growth is 0.958.

Q: And the normalized growth (locus YBR171W, strain sec66, stronger effect = lower value)?
A: Its normalized growth is 0.973.

Q: And the normalized growth (locus YBR229C, strain ROT2, stronger effect = lower value)?
A: The normalized growth was 0.969.

Q: And the normalized growth (locus YBR231C, strain swc5, stronger effect = lower value)?
A: Its normalized growth is 0.989.

Q: And the normalized growth (locus YBR279W, strain paf1, stronger effect = lower value)?
A: The normalized growth was 0.99.

Q: And the normalized growth (locus YCL011C, strain gbp2, stronger effect = lower value)?
A: Its normalized growth is 0.973.

Q: And the normalized growth (locus YCL016C, strain dcc1, stronger effect = lower value)?
A: Its normalized growth is 0.961.

Q: What about the normalized growth (locus YCL029C, strain bik1, stronger effect = lower value) of the same compound?
A: Its normalized growth is 0.953.

Q: And the normalized growth (locus YCL061C, strain MRC1, stronger effect = lower value)?
A: The normalized growth was 0.965.

Q: What about the normalized growth (locus YCL069W, strain vba3, stronger effect = lower value) of the same compound?
A: Its normalized growth is 0.982.

Q: What about the normalized growth (locus YCR088W, strain abp1, stronger effect = lower value) of the same compound?
A: Its normalized growth is 0.988.

Q: And the normalized growth (locus YDL005C, strain med2, stronger effect = lower value)?
A: Its normalized growth is 1.01.

Q: What about the normalized growth (locus YDL035C, strain GPR1, stronger effect = lower value) of the same compound?
A: The normalized growth was 0.94.

Q: And the normalized growth (locus YDL040C, strain nat1, stronger effect = lower value)?
A: The normalized growth was 0.977.

Q: And the normalized growth (locus YDL074C, strain BRE1, stronger effect = lower value)?
A: The normalized growth was 0.848.

Q: What about the normalized growth (locus YDL101C, strain DUN1, stronger effect = lower value) of the same compound?
A: The normalized growth was 0.969.

Q: What about the normalized growth (locus YDL185W, strain tfp1, stronger effect = lower value) of the same compound?
A: Its normalized growth is 0.983.

Q: What about the normalized growth (locus YDL192W, strain arf1, stronger effect = lower value) of the same compound?
A: Its normalized growth is 0.865 (active).

Q: What about the normalized growth (locus YDR001C, strain nth1, stronger effect = lower value) of the same compound?
A: Its normalized growth is 0.992.

Q: And the normalized growth (locus YDR069C, strain doa4, stronger effect = lower value)?
A: The normalized growth was 1.

Q: And the normalized growth (locus YDR101C, strain arx1, stronger effect = lower value)?
A: Its normalized growth is 0.956.

Q: And the normalized growth (locus YDR137W, strain rgp1, stronger effect = lower value)?
A: Its normalized growth is 0.733 (active).

Q: What about the normalized growth (locus YDR159W, strain sac3, stronger effect = lower value) of the same compound?
A: The normalized growth was 0.96.

Q: What about the normalized growth (locus YDR162C, strain NBP2, stronger effect = lower value) of the same compound?
A: The normalized growth was 0.872.

Q: What about the normalized growth (locus YDR195W, strain ref2) of the same compound?
A: Its normalized growth is 1.19 [resistant] (active).

Q: What about the normalized growth (locus YDR297W, strain sur2, stronger effect = lower value) of the same compound?
A: Its normalized growth is 0.988.

Q: What about the normalized growth (locus YDR318W, strain mcm21, stronger effect = lower value) of the same compound?
A: The normalized growth was 0.912 (active).

Q: What about the normalized growth (locus YDR334W, strain swr1, stronger effect = lower value) of the same compound?
A: Its normalized growth is 0.991.

Q: What about the normalized growth (locus YDR335W, strain msn5, stronger effect = lower value) of the same compound?
A: Its normalized growth is 0.975.

Q: And the normalized growth (locus YDR388W, stronger effect = lower value)?
A: The normalized growth was 0.963.

Q: And the normalized growth (locus YDR392W, strain spt3, stronger effect = lower value)?
A: The normalized growth was 0.455 (active).

Q: What about the normalized growth (locus YDR502C, strain sam2, stronger effect = lower value) of the same compound?
A: Its normalized growth is 0.924.

Q: What about the normalized growth (locus YEL003W, strain gim4, stronger effect = lower value) of the same compound?
A: Its normalized growth is 0.969.

Q: What about the normalized growth (locus YEL037C, strain rad23, stronger effect = lower value) of the same compound?
A: The normalized growth was 0.997.

Q: And the normalized growth (locus YEL061C, strain CIN8 (second series), stronger effect = lower value)?
A: The normalized growth was 0.994.

Q: What about the normalized growth (locus YER015W, strain faa2, stronger effect = lower value) of the same compound?
A: Its normalized growth is 0.971.

Q: What about the normalized growth (locus YER016W, strain bim1, stronger effect = lower value) of the same compound?
A: Its normalized growth is 0.996.

Q: And the normalized growth (locus YER110C, stronger effect = lower value)?
A: The normalized growth was 0.975.

Q: What about the normalized growth (locus YER111C, strain swi4, stronger effect = lower value) of the same compound?
A: The normalized growth was 0.998.

Q: And the normalized growth (locus YER155C, strain BEM2 (second series), stronger effect = lower value)?
A: The normalized growth was 0.768 (active).

Q: What about the normalized growth (locus YER155C, strain BEM2, stronger effect = lower value) of the same compound?
A: The normalized growth was 0.956.

Q: What about the normalized growth (locus YER167W, strain BCK2, stronger effect = lower value) of the same compound?
A: Its normalized growth is 0.962.

Q: And the normalized growth (locus YFR010W, strain ubp6, stronger effect = lower value)?
A: The normalized growth was 1.01.

Q: And the normalized growth (locus YGL078C, strain dbp3, stronger effect = lower value)?
A: Its normalized growth is 0.983.

Q: What about the normalized growth (locus YGL086W, strain mad1, stronger effect = lower value) of the same compound?
A: The normalized growth was 0.928 (active).

Q: What about the normalized growth (locus YGL167C, strain pmr1, stronger effect = lower value) of the same compound?
A: The normalized growth was 0.984.

Q: What about the normalized growth (locus YGL173C, strain kem1, stronger effect = lower value) of the same compound?
A: Its normalized growth is 0.979.

Q: What about the normalized growth (locus YGL227W, strain vid30, stronger effect = lower value) of the same compound?
A: Its normalized growth is 0.997.

Q: And the normalized growth (locus YGL240W, strain doc1, stronger effect = lower value)?
A: The normalized growth was 0.925.

Q: What about the normalized growth (locus YGL248W, strain PDE1, stronger effect = lower value) of the same compound?
A: Its normalized growth is 0.922.

Q: What about the normalized growth (locus YGL253W, strain hxk2, stronger effect = lower value) of the same compound?
A: Its normalized growth is 0.982.

Q: What about the normalized growth (locus YGR135W, strain pre9, stronger effect = lower value) of the same compound?
A: Its normalized growth is 0.934.

Q: What about the normalized growth (locus YGR252W, strain gcn5, stronger effect = lower value) of the same compound?
A: Its normalized growth is 0.841.

Q: And the normalized growth (locus YHR013C, strain ard1, stronger effect = lower value)?
A: Its normalized growth is 0.963.

Q: What about the normalized growth (locus YHR027C, strain rpn1, stronger effect = lower value) of the same compound?
A: Its normalized growth is 0.987.

Q: What about the normalized growth (locus YHR030C, strain SLT2, stronger effect = lower value) of the same compound?
A: Its normalized growth is 0.953 and 0.949.

Q: What about the normalized growth (locus YHR079C, strain IRE1 (second series), stronger effect = lower value) of the same compound?
A: The normalized growth was 0.978.

Q: What about the normalized growth (locus YHR079C, strain IRE1, stronger effect = lower value) of the same compound?
A: Its normalized growth is 0.959.

Q: What about the normalized growth (locus YHR094C, strain hxt1, stronger effect = lower value) of the same compound?
A: The normalized growth was 0.982.

Q: And the normalized growth (locus YHR129C, strain ARP1, stronger effect = lower value)?
A: The normalized growth was 0.968.

Q: And the normalized growth (locus YHR142W, strain chs7, stronger effect = lower value)?
A: The normalized growth was 0.925.

Q: What about the normalized growth (locus YHR200W, strain rpn10, stronger effect = lower value) of the same compound?
A: The normalized growth was 0.956.

Q: And the normalized growth (locus YIL066C, strain RNR3, stronger effect = lower value)?
A: The normalized growth was 0.953.

Q: And the normalized growth (locus YIL073C, strain SPO22, stronger effect = lower value)?
A: Its normalized growth is 0.866.

Q: And the normalized growth (locus YIL125W, strain kgd1, stronger effect = lower value)?
A: The normalized growth was 1.

Q: And the normalized growth (locus YIR030C, strain dcg1, stronger effect = lower value)?
A: Its normalized growth is 0.972.

Q: What about the normalized growth (locus YJL092W, strain hpr5, stronger effect = lower value) of the same compound?
A: Its normalized growth is 0.987.

Q: What about the normalized growth (locus YJL095W, strain BCK1 (second series), stronger effect = lower value) of the same compound?
A: Its normalized growth is 0.981.

Q: What about the normalized growth (locus YJL095W, strain BCK1, stronger effect = lower value) of the same compound?
A: Its normalized growth is 0.812 and 0.951.

Q: What about the normalized growth (locus YJL115W, strain asf1, stronger effect = lower value) of the same compound?
A: Its normalized growth is 1.01.

Q: And the normalized growth (locus YJL129C, strain trk1, stronger effect = lower value)?
A: The normalized growth was 0.931.

Q: What about the normalized growth (locus YJL134W, strain LCB3, stronger effect = lower value) of the same compound?
A: The normalized growth was 0.981.

Q: What about the normalized growth (locus YJL154C, strain vps35, stronger effect = lower value) of the same compound?
A: Its normalized growth is 0.992.

Q: What about the normalized growth (locus YJL164C, strain tpk1, stronger effect = lower value) of the same compound?
A: The normalized growth was 0.952.

Q: What about the normalized growth (locus YJL166W, strain qcr8, stronger effect = lower value) of the same compound?
A: Its normalized growth is 0.944.

Q: What about the normalized growth (locus YJL168C, strain set2, stronger effect = lower value) of the same compound?
A: The normalized growth was 0.972.

Q: What about the normalized growth (locus YJL187C, strain SWE1 (second series), stronger effect = lower value) of the same compound?
A: Its normalized growth is 0.958.

Q: And the normalized growth (locus YJL187C, strain SWE1, stronger effect = lower value)?
A: Its normalized growth is 0.987.

Q: What about the normalized growth (locus YJR066W, strain TOR1, stronger effect = lower value) of the same compound?
A: The normalized growth was 0.93.

Q: And the normalized growth (locus YKL009W, strain mrt4, stronger effect = lower value)?
A: Its normalized growth is 0.956.
